# Bioassay records (PubChem BioAssay)
# In the library only some 1.5% were active in any assay of this set; here they are far more common.
# IL-2 act: activators of IL-2 | IL-2 activation reporter assay, cell-based qHTS; stimulated with anti-CD3/CD4/CD28 beads; in transgenic mouse T cells | activation, % (series mostly up to about 46 µM) | 0.065% of 360,000 active | AID 652025; in the data active = activation above about 50%; inconclusive = mostly about 30% to 49%; also: 0% is about no effect
#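 Quantitative HTS in unstimulated transgenic mouse T cells, with memory T cells as non-tolerant control and PMA/ionomycin as tolerance-bypass control. Compound pretreatment lasted 60 minutes before 18 h bead stimulation; EGFP/DsRed fluorescence read.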
# gsp agonist: agonists of gsp mutant (McCune-Albright syndrome); AID 624287; Potency, µM (top dose mostly 76.9 µM), for inactives: at the top dose activation (cAMP increase), hits mostly activators; 0.13% of 340,000 active; gsp mutant cells, cAMP HTRF, 30 min; active = well fitted activation curve with a large enough effect; inconclusive = small, poorly fitted or top-dose-only effect, or another doubt; inactive = no such curve, though single readings can be large or run the other way; cell line not stated here;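 also: phosphodiesterase inhibitor Ro 20-1724 added with compounds to block cAMP breakdown; potency is read from the fitted curve at half-maximal effect; nearly all actives have a fitted effect of over 60% in size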
#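 Cells stably selected in G418 were plated at 2000/well, grown 16-24 hr, then given compounds in DMSO with the PDE inhibitor […] (300 uM solution added) for 30 min at 37C; cAMP was read by HTRF.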
# gsp antag: gsp mutant antagonism. Potency, µM (top dose mostly 76.9 µM), for inactives: top-dose activity change, negative = inhibition, usual class: inhibitors. gsp-mutant cells, cAMP HTRF, 30 min. 0.4% of 340,000 active. AID 624288; calls by dose curve; cell line not stated here;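 also: intracellular cAMP measured with PDE inhibitor Ro 20-1724 present during compound exposure; potency is read from the fitted curve at half-maximal effect; % is scaled to controls: 0 for no effect and ±100 for the full control effect; nearly all actives have a fitted effect of over 65% in size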
#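 Cells, 2000/well, grown 16–24 h in DMEM 10% FBS with 0.5 mg/ml G418, then compounds plus […] (300 uM addition stock), 30 min at 37C. cAMP read by HTRF (cAMP-d2 and anti-cAMP antibody-K in lysis buffer) after 30 min RT.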
# IDH1 R132H inh: inhibitors of human mutant IDH1 R132H. O75874. IDH1-R132H enzyme, NADPH consumption, diaphorase/resazurin fluorescence. Potency, µM (titrated, usually from 76.6 µM), without a hit: top-dose activity change, negative = inhibition, hits mostly inhibitors. 0.093% of 390,000 active. AID 602179; also: potency is read from the fitted curve at half-maximal effect; % is scaled to controls: 0 for no effect and ±100 for the full control effect; nearly all actives have a fitted effect of over 65% in size
# Target sequence (O75874 whole entry R132H, stated change not applied): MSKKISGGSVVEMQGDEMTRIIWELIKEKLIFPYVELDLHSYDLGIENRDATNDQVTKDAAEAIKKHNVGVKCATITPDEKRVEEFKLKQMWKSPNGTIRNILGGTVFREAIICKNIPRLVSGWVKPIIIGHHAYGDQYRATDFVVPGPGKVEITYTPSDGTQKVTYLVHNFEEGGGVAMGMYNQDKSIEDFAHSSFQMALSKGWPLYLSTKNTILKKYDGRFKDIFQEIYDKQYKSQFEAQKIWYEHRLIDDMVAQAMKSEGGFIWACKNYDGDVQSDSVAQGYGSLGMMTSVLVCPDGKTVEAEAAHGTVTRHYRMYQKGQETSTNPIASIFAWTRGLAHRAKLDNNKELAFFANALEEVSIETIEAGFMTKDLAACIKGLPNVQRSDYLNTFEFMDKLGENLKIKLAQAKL
#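 IDH1-R132H (0.5 ug/mL dispensed) in pH 7.5 Tris buffer was preincubated 30 min with compound, then given a substrate mix of 0.016 mM NADPH and 2 mM alpha-KG for 80 min at room temperature; remaining NADPH was read by diaphorase/resazurin fluorescence.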
# BRCA1 expr up: activators of BRCA1 expression | MCF7-BRCA1-FFLuc reporter, luminescence, 48 h; response scale: scaled: vehicle 0%, 10 µM genistein 100% | Potency, µM (titrated, usually from 46.1 µM), for the others: at the highest dose activation, hits mostly activators | 1.1% of 380,000 active | AID 624202; also: potency is read from the fitted curve at half-maximal effect; nearly all actives have a fitted effect of over 80% in size
#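 Luminescence from a BRCA1-driven firefly luciferase in MCF7 cells was the read-out, taken 15 min after substrate addition following 48 h compound exposure at 37 °C. Data were normalized to a 10 microM genistein control and DMSO vehicle.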
# * hit, by the source's call; ? = inconclusive; · = no result shown; [ ] = dose if it differs, or a comment. Unless noted, calls follow the shape of the dose curve; as a rule, active = well fitted curve in the direction sought with a large enough effect; inconclusive = small, poorly fitted or top-dose-only effect, or another doubt; inactive = no such curve, though single readings can be large; an effect the other way counts as inactive or inconclusive.
SMILES,IL-2 act,gsp agonist,gsp antag,IDH1 R132H inh,BRCA1 expr up
COC(=O)[C@@]1(C(C)C)N=C(c2cc(OC)c(OC)c(OC)c2)[C@]2(O1)C(=O)Nc1ccc(F)cc12,-1,·,·,·,0%
Cc1ccc(NS(=O)(=O)c2ccc(-c3cc(C)no3)cc2)c(Br)c1,·,·,·,-3%,·
COCC(=O)n1nc(-c2ccc(C)cc2)nc1NCc1ccc(F)cc1,-8,-32%[15.4 µM],4%,3%,10µM*
COc1ccccc1NC(=O)c1ccc(COc2ccc(C)c(C)c2)o1,·,·,·,7%,·
CC(=O)N(C)c1ccc(NC(=O)Nc2ccc(Cl)cc2)cc1,0,-63%,-6%,-4%,11µM*
Cc1ccc(SCC(=O)NCCSC(C)(C)C)cc1,-2,37%,2%,1%,8.9µM*
O=[N+]([O-])c1ccc(/C=C/c2ccncc2)cc1,-3,2%,-3%,-4%,10µM*
Cc1[nH]n(-c2cccc(Cl)c2)c(=O)c1C=NCC(C)C,0,21%[15.4 µM],-37%,8%,10µM*
CCCCCCCCCn1c2c(c(=N)c3c1CCC3)CCC2,-1,-6%[15.4 µM],5%,1%,-98%
O=C1c2cc(S(=O)(=O)NCCO)ccc2-c2ccc(S(=O)(=O)NCCO)cc21,-4,0%[15.4 µM],8%,11%,-4%
Cc1ccc2nc3c(cc(C(=O)NCc4ccco4)c(=N)n3C(C)C)c(=O)n2c1,·,·,·,11%,·
Nc1nc(CSc2n[nH]c(-c3ccccc3)n2)nc(Nc2ccccc2)n1,-1,1%,-9%,-7%,-33%
Cc1cccc(-c2noc(-c3cccnc3NCc3ccc(Cl)cc3)n2)c1,·,·,·,-2%,1%
CC(C)(C)c1ccc(C(=O)O/N=C(\N)c2ccccc2)cc1,-2,29%,0%,7%,-73%
Cc1ccc(NC(=O)c2ccco2)c([N+](=O)[O-])c1,0,0%[15.4 µM],12%,12%,7.9µM*
N/C(CS(=O)(=O)c1ccccn1)=N\OC(=O)c1ccccc1Cl,-2,-7%[15.4 µM],7%,2%,2.5µM*
COc1ccc(-c2nnc(NC(=O)c3c(OC)cccc3OC)s2)cc1,-1,?,-10%,9%,-19%
Cc1ccc(-n2nnnc2-c2cnc(N3CCCC3)nc2C(F)(F)F)cc1,-4,17%,-18%,6%,-82%
COc1ccc(N(C(=O)Cc2cccs2)C(C(=O)NC2CCCC2)c2ccncc2)cc1OC (configuration not stated),1,1%[15.4 µM],8%,25%,-10%
CCOC(=O)c1sc2nc(C)nc(SCC(=O)N(C)C3CCS(=O)(=O)C3)c2c1C (configuration not stated),-2,16µM*,8%,0%,-1%
CCC(=O)Nc1ccc(NC(=O)c2ccco2)cc1,-2,-3%,6%,7%,2.5µM*
c1ccc(CCc2nc3ccccc3[nH]2)cc1,-2,8%,5%,4%,6.3µM*
Cc1cnc(C(=O)Nc2ccccc2F)cn1,1,-4%,4%,0%,5µM*
Cc1nc(C#N)nc(Oc2ccccc2)c1Cl,·,·,·,·,0%
COc1cccc2sc3cc(NCCCN4CCOCC4)ccc3c(=O)c12,-2,2%,18%,6%,10µM*
SMILES,IL-2 act,gsp agonist,gsp antag,IDH1 R132H inh,BRCA1 expr up
CC1(C)N=C(N)N=C(N)N1c1ccc(OCC(=O)N2CCOCC2)c(Cl)c1,2,4%,·,6%,-27%
O=C(NCCN1CCOCC1)c1noc2c1CCc1ccccc1-2,-2,-42%,-2%,3%,7.9µM*
CCn1cnc2cc(NCc3cccs3)ccc21,-3,-40%,-5%,-13%,14µM*
Cc1ccc(-c2csc(NC(=O)COC(=O)c3cccc(S(=O)(=O)N4CCOCC4)c3)n2)cc1,-3,15%,-3%,0%,5µM*
CCN(CC)C(=O)CSc1nc(-c2ccc(C)cc2)nc2c1Cc1c(CO)cnc(C)c1O2,·,·,·,23%,·
COc1ccc2c(c1)c(/C=C/c1cc[n+](C)cc1)cn2C,238*,-30%,?,8%,-54%
Nc1c(C(=O)N2CCCC2)sc2nc3c(cc12)CCCCCC3,1,1%[15.4 µM],7%,11%,4.5µM*
c1ccc2nccnc2c1,·,·,·,·,-79%
CCCn1c2ccccc2c2cnn(CC(=O)N3CCN(c4ccccc4)CC3)c(=O)c21,·,·,·,-4%,·
c1ccc(CCNc2nc3ccccc3s2)cc1,-3,20%,3%,8%,11µM*
Cc1nn(C)c(C)c1N1C(=O)c2cccc3c(Br)ccc(c23)C1=O,8,13µM*,2%,3%,-38%
COc1ccccc1NS(=O)(=O)c1ccc(C)c(NS(=O)(=O)c2cc(NC(C)=O)ccc2OC)c1,2,-20%,-20%,-1%,-5%
Cn1nnc(-c2ccc(OCc3ccccc3F)cc2)n1,2,5%,-8%,5%,?
O=C(c1ccc(Cl)cc1)c1coc2ccc(O)cc12,-1,1%,-4%,9%,4µM*
Nc1ccccc1C#Cc1ccccc1,2,2%,4%,-4%,11µM*
Cc1cc(C(=O)NCCC2=CCCCC2)no1,0,?,15%,2%,10µM*
COc1ccccc1/C=N\NC(=O)c1ccc(COc2ccc(C)c(C)c2)o1,0,-5%,-4%,17%,5.6µM*
COc1cccc(NC(=O)Nc2ccc3c(c2)nnn3C)c1,0,4%,1%,7%,7.9µM*
Nc1cc(OCc2ccccc2)ccc1OCc1ccccc1,0,-44%,-8%,-6%,11µM*
COc1ccc(-c2nc3ccc(NC(=O)COC(C)=O)cc3c(=O)n2Cc2ccccc2)cc1COc1ccc(NC(C)=O)cc1,·,·,·,·,-4%
CCS(=O)(=O)c1ncc(Cl)c(C(=O)N2CCN(c3cccc(Cl)c3)CC2)n1,·,·,·,11%,·
Cc1ccc2nc(-c3ccco3)c(CC3CCCCC3)n2c1,0,·,·,·,-3%
COc1ccc(-c2noc(Cn3c(=O)c4ccccc4n(CC(=O)Nc4cccc(C(F)(F)F)c4)c3=O)n2)cc1,·,·,·,6%,·
CC(=O)NC1C(=O)N(CCN2CCOCC2)c2ccc(Br)cc21 (configuration not stated),-4,-21%,-1%,?,-15%
CCN(C(C)=O)c1nnc(CSc2nc3ccccc3s2)s1,-3,-23%,6%,1%,24%
CCN1C(=O)[C@@H]2[C@@H](c3ccc(-c4ccc(OC)cc4)c(OC)c3)N3CCCC[C@@]3(C(=O)OC)[C@@H]2C1=O,0,-2%,-4%,-19%,0%
Cc1ccc(-n2ncc3c(Nc4cccc(C)c4)ncnc32)cc1,·,·,·,10%,2.8µM*
